Experimental data reported in PubChem BioAssay (EPA / NIEHS).
The source made the active and inactive calls. How the source made its calls: active means hit-call score of the fitted dose curve at least 0.9, where 1 is the maximum; inactive means score below 0.9.

System: not listed separately
Experiment: ATG_NFI_CIS: Attagene CIS-FACTORIAL HepG2 Assay for human Nuclear Factor I (NFI) (AID 2282989)
Settings: HepG2 cis-regulatory reporter, NFI response element transcription; actives raise or lower the signal
Outline: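 Transfected HepG2 liver cells, exposed 24 h, supplied total RNA for oligo(dT) reverse transcription and reporter-specific PCR. Labelled, HpaI-cut fragments were sized by capillary electrophoresis; DMSO set the baseline for bidirectional fitting.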

Structure (SMILES)	outcome	AC50
O=C(c1ccccc1)C(O)c1ccccc1 (configuration not stated)	inactive	
C=CC(=O)OCCC#N	inactive	
Cc1ncc([N+](=O)[O-])n1CCO	inactive	
C=C(C)C(=O)OCCOCCOCCOC(=O)C(=C)C	inactive	
C/C=C(\C)C(=O)OCCc1ccccc1	inactive	
CCCC(=O)C(CC)Sc1ccoc1C (configuration not stated)	inactive	
Nc1ccc2c(O)cc(S(=O)(=O)O)cc2c1	inactive	
COC(CC(C)CCCC(C)(C)O)OC (configuration not stated)	inactive	
CCC1CCCCC1	inactive	
CN(C)c1ccncc1	inactive	
CCCCCCCCCC(C)C=O (configuration not stated)	inactive	
CCCCCCOC(=O)C(C)C	inactive	
O=C(O)CCCCCCCCCCCC(=O)O	inactive	
CCCC(O)C(O)CO (configuration not stated)	inactive	
CCCCCCOCCOCCO	inactive	
CC(C)c1ccccc1O	inactive	
C=C(C)C(=O)OCCOC1CC2CC1C1C=CCC21 (configuration not stated)	inactive	

Structure (SMILES)	outcome	AC50
O=C1OC(=O)c2c(Br)c(Br)c(Br)c(Br)c21	inactive	
CCOc1ccc(N=Nc2ccc(C=Cc3ccc(N=Nc4ccc(OCC)cc4)cc3S(=O)(=O)O)c(S(=O)(=O)O)c2)cc1	inactive	
COC(=O)c1ccc(C)cc1C1=NC(C)(C(C)C)C(=O)N1 (configuration not stated) (tested in a mixture with another compound)	inactive	
CC(=O)c1ccccn1	inactive	
CC1(C)CCC[C@]2(C)[C@H]3CCO[C@]3(C)CC[C@@H]12	inactive	
CCCCSCCCC	inactive	
CCN(CCN)c1cccc(C)c1	inactive	
CCCC(C)=O	inactive	
OCC(O)c1ccccc1 (configuration not stated)	inactive	
Cc1occc(=O)c1OC(=O)C(C)C	inactive	
CCOc1ccccc1O	inactive	
CC(C)(N=C=O)c1cccc(C(C)(C)N=C=O)c1	inactive	
O=C1NC2NC(=O)NC2N1 (configuration not stated)	inactive	
CCCCCCCCCCCC(=O)OCC(O)CO (configuration not stated)	inactive	
CC(C)(CO)[C@@H](O)C(=O)NCCC(=O)O	inactive	
CCC(C)c1cc([N+](=O)[O-])cc([N+](=O)[O-])c1OC(=O)OC(C)C (configuration not stated)		24.5 µM (active)
CCOc1ccc(NC(=O)CC(C)=O)cc1	inactive	

Molecular target: Myc proto-oncogene protein (Homo sapiens) (UniProt P01106)
Sequence (P01106 whole entry, looked up): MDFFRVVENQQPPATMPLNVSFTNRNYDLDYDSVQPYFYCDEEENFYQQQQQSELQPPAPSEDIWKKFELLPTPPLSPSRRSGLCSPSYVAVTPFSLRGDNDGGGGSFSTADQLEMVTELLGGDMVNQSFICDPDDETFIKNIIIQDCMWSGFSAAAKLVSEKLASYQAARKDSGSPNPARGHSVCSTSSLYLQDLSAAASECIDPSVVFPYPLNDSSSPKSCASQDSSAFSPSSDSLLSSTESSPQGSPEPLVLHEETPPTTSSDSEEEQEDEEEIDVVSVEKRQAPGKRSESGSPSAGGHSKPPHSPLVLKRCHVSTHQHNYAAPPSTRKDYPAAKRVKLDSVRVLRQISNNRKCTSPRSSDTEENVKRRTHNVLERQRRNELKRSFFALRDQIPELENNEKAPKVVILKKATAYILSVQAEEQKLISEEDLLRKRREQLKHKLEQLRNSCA
Experiment: ATG_Myc_CIS: Attagene CIS-FACTORIAL HepG2 Assay for human Myelocytomatosis (Myc) Proto-Oncogene Transcription Factor (AID 2282990)
Settings: HepG2, Attagene cis-reporter transcription factor activity; actives raise or lower the signal
Outline: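 Transiently transfected HepG2 cells bearing cis-promoter reporter units for endogenous transcription factors; 24 h exposure. Reporter mRNA measured by RT-PCR, 6-FAM primer extension, HpaI cut and capillary electrophoresis; bidirectional fit relative to DMSO.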

Structure (SMILES)	outcome
O=C(c1ccccc1)C(O)c1ccccc1 (configuration not stated)	inactive
C=CC(=O)OCCC#N	inactive
Cc1ncc([N+](=O)[O-])n1CCO	inactive
C=C(C)C(=O)OCCOCCOCCOC(=O)C(=C)C	inactive
C/C=C(\C)C(=O)OCCc1ccccc1	inactive
O=CCc1ccccc1	inactive
CCCC(=O)C(CC)Sc1ccoc1C (configuration not stated)	inactive
Nc1ccc2c(O)cc(S(=O)(=O)O)cc2c1	inactive
COC(CC(C)CCCC(C)(C)O)OC (configuration not stated)	inactive
CCC1CCCCC1	inactive
CN(C)c1ccncc1	inactive
CCCCCCCCCC(C)C=O (configuration not stated)	inactive
CC(C)NCC(O)COc1ccc(CC(N)=O)cc1 (configuration not stated)	inactive
CCCCCCOC(=O)C(C)C	inactive
O=C(O)CCCCCCCCCCCC(=O)O	inactive
CCCC(O)C(O)CO (configuration not stated)	inactive
CCCCCCOCCOCCO	inactive
CCc1ccc(O)c(OC)c1	inactive
CC(C)c1ccccc1O	inactive

Structure (SMILES)	outcome
C=C(C)C(=O)OCCOC1CC2CC1C1C=CCC21 (configuration not stated)	inactive
O=C1OC(=O)c2c(Br)c(Br)c(Br)c(Br)c21	inactive
CCOc1ccc(N=Nc2ccc(C=Cc3ccc(N=Nc4ccc(OCC)cc4)cc3S(=O)(=O)O)c(S(=O)(=O)O)c2)cc1	inactive
COC(=O)c1ccc(C)cc1C1=NC(C)(C(C)C)C(=O)N1 (configuration not stated) (tested in a mixture with another compound)	inactive
CC(=O)c1ccccn1	inactive
CC1(C)CCC[C@]2(C)[C@H]3CCO[C@]3(C)CC[C@@H]12	inactive
CCCCSCCCC	inactive
CCN(CCN)c1cccc(C)c1	inactive
CCCC(C)=O	inactive
OCC(O)c1ccccc1 (configuration not stated)	inactive
Cc1occc(=O)c1OC(=O)C(C)C	inactive
CCOc1ccccc1O	inactive
CC(C)(N=C=O)c1cccc(C(C)(C)N=C=O)c1	inactive
O=C1NC2NC(=O)NC2N1 (configuration not stated)	inactive
CCCCCCCCCCCC(=O)OCC(O)CO (configuration not stated)	inactive
COc1cccc(OC)c1O	inactive
CC(C)(CO)[C@@H](O)C(=O)NCCC(=O)O	inactive
CCC(C)c1cc([N+](=O)[O-])cc([N+](=O)[O-])c1OC(=O)OC(C)C (configuration not stated)	inactive
CCOc1ccc(NC(=O)CC(C)=O)cc1	inactive
